Source: PubChem
The sample as a whole holds a higher share of hits than the screen did.
GRP78 ERSR act – inducers of ER stress response in human glioma cells. U87-MG GRP78 promoter luciferase reporter, 16 h. Potency, µM, without a hit: at the top dose activation, most hits filed as activators. hit rate 0.02% among 420,000; note: series mostly up to about 76 µM; % of control where 0% means no effect; nearly all actives have a fitted effect of over 35% in size
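Stably transfected U87-MG glioma cells carrying a GRP78-based luciferase sensor; 16 h compound incubation. Luminescence end-point read 10 min after Bright-Glo addition at room temperature.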
VDR inhibitor – blocks the human vitamin D receptor; VDR-SRC2-3 peptide fluorescence polarization, 2 h; Potency, µM, for inactives: max response, negative = inhibition, hits mostly inhibitors; hit rate 0.93% among 400,000; note: % is set by controls: 0 for no effect and ±100 for the full control effect
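Compounds are added to VDR with labelled SRC2-3 coactivator peptide and held 2 h at room temperature. Inhibition of the VDR–peptide interaction is then read as a change in fluorescence polarization.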
Sfp inh – inhibitors of Bacillus subtilis Sfp phosphopantetheinyl transferase; Q9F4F7; Biochemical Sfp PPTase activity, qHTS; Potency, µM, for the others: largest response in the series, negative = inhibition, actives largely listed as inhibitors; hit rate 3.5% among 310,000; AID 1490;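 note: the enzyme is Sfp with the accession as filed and its product quenches rhodamine fluorescence; 0% = enzyme reaction without inhibitor and -100% = no enzyme wells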
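Reaction rates are the 30-min fluorescence difference (ex 525, em 598 nm) in wells containing 15 nM Sfp, 5 uM rhodamine-CoA and 12.5 uM BHQ-2-YbbR at pH 7.6 with 10 mM MgCl2.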
ALOX12 inh – ALOX12 (human) lipoxygenase inhibition. P18054. purified 12hLO, xylenol orange hydroperoxide absorbance. Potency, µM (titrated, usually from 108 µM), for the others: at the highest dose activity change, negative = inhibition, hits mostly inhibitors. hit rate 1.1% among 580,000. AID 1671190; note: % is set by controls: 0 for no effect and ±100 for the full control effect
Target sequence (P18054 whole entry, looked up): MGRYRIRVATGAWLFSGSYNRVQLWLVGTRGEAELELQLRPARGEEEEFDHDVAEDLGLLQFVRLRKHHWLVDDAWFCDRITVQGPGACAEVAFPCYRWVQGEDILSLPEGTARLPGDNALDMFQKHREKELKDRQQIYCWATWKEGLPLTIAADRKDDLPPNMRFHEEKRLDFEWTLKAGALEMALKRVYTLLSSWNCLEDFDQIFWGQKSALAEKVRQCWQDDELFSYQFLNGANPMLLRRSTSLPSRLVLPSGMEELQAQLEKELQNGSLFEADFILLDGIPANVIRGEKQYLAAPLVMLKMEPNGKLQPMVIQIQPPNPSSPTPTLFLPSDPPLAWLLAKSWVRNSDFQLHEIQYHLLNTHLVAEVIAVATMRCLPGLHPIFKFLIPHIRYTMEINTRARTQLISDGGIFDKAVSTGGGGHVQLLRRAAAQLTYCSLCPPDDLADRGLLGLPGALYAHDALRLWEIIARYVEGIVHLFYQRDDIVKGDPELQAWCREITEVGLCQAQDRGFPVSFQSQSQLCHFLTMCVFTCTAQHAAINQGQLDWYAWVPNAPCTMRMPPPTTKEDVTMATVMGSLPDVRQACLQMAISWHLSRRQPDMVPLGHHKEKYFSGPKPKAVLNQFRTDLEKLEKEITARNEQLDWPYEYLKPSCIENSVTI
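Hydroperoxide product was detected by ferrous iron/xylenol orange as the 573 to 405 nm absorbance ratio. Arachidonic acid at 40 uM (final) was turned over for 30 min at room temperature by 150 nM human 12hLO, pH 7.0 Hepes buffer, after 15 min compound preincubation.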
G9a block – blocks human histone lysine methyltransferase G9a. G9a H3K9 monomethylation, AlphaScreen, 2 h. hit rate 8.8% among 350,000. Potency, µM (series often up to 102 µM), for inactives: at the highest dose activity, negative = inhibition, hits mostly inhibitors. Q96KQ7; note: % is set by controls: 0 for no effect and ±100 for the full control effect; nearly all actives have a fitted effect of over 75% in size
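G9a (20 nM) preincubated 15 min RT with compounds, then 500 nM biotinylated H3K9 peptide and 20 uM SAM added; 2 h RT reaction. Monomethyl-H3K9 product detected by AlphaScreen with anti-H3K9me1 antibody, streptavidin donor and anti-rabbit IgG acceptor beads.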
The depositor's hits bear a star; u = inconclusive; x = no result given; ! = not active in a repeat; [ ] = another dose, or the depositor's remark. Calls come from the whole dose curve; as a rule, active = well fitted curve in the direction sought with a large enough effect; inconclusive = small, poorly fitted or top-dose-only effect, or another doubt; inactive = no such curve, though single readings can be large; an effect the other way counts as inactive or inconclusive. Potency is the fitted concentration of half-maximal effect.

SMILES | GRP78 ERSR act | VDR inhibitor | Sfp inh | ALOX12 inh | G9a block
COc1ccc(C2NC(=O)NC3=C2CCc2ccccc23)cc1 (stereo not drawn) | 0% | 4% | u | x | u
COC(=O)CCC(=O)c1oc2ccc(Br)cc2c1N | 8% | -21% | 2% | -27% | -8%[59 µM]
Cc1ccc(-c2ccc(CCC(=O)O)n2-c2cccc(C)c2C)cc1 | 3% | 8% | x | -19% | 14µM*
Nc1ncnc2c1cnn2-c1ccccc1 | 3% | 4% | -12% | 204% | -5%
Cc1nn(-c2ccccc2)c(N)c1N=Nc1ccc(Cl)cc1 | 1% | 5% | u | u | 35µM*
N#C/C(=C\C=C\c1ccccc1[N+](=O)[O-])C(=O)NCc1ccccc1 | -15% | -12% | -9% | -9% | 40µM*
COc1ccc(CCN(C)C2CCCN(c3ncccc3C#N)C2)cc1OC (stereo not drawn) | x | x | x | -6% | x
O=C(Nc1ccc(C(=O)O)cc1)/C(=C\c1ccco1)NC(=O)c1ccccc1Cl | 0% | 13% | 11% | u | -17%
Cc1cc2cc(CNC(=O)c3ccc(C)c([N+](=O)[O-])c3)ccc2[nH]1 | -1% | -15% | 9% | 2% | 56µM*
COCCOCC1(CNCc2cn(C)c3ccccc23)C[C@@H](O)[C@@H](O)C1 (stereo partly drawn) | x | x | x | 4%[176 µM] | x
COc1ccc(-c2cccc(-c3cc(=O)oc4cc(OC)cc(OC)c34)c2)cc1 | -2% | 12% | x | 9% | x
CCn1c2ccccc2c2cc(/C=N/n3c(-c4cc(C)[nH]n4)n[nH]c3=S)ccc21 | -1% | -2% | -28% | 3% | 2.5µM*
CCCc1ccc(/C=C2\C(=O)c3ccccc3C(O)=C2C(=O)OCC)cc1 | x | x | 2.8µM* | x | 5.6µM*
FC(F)(F)c1ccc(=S)[nH]c1 | x | x | x | 5µM* | x
C[N+]1(CC2COC(c3ccccc3)(c3ccccc3)O2)CCCCC1 (stereo not drawn) | -3% | x | x | -29%[12.5 µM] | x
Cc1[nH]c(=S)c(C#N)c(-c2ccccc2)c1C(=O)Nc1ccccc1 | 4% | -27% | 28µM* | u | u
CCCNC(=O)c1ccc(N2CCC3(CC2)CC(c2ccccc2)=NO3)c(NC(=O)c2ccco2)c1 | 1% | 6% | -5% | 1% | x
CCCCCCn1nc(C(=O)OCC(=O)Nc2cc(C)on2)c2ccccc2c1=O | x | x | x | -9% | x
CC(=O)NC(CC(=O)O)C(=O)NC(CCC(=O)O)C(=O)O (stereo not drawn) | -4% | 0% | 12% | x | x
COc1cc(OC)c(NC(=O)c2ncoc2-c2ccc(OC)c(OC)c2)cc1Cl | x | x | x | -12% | x
O=[N+]([O-])c1ccc(N/N=C2\CC3CC=CC23)c([N+](=O)[O-])c1 (stereo not drawn) | -2% | -17% | u | -12% | 14µM*
CCOc1ccc(-c2nnc3ccc(SCC(=O)Nc4cc(C)on4)nn23)cc1 | -3% | 8% | 10% | -1% | -39%
O=C(NC(=S)N1CCCCC1c1cccnc1)c1ccc(F)cc1 (stereo not drawn) | 4% | -5% | -16% | -5% | 32µM*
Cc1cc(NC(=O)CS(=O)(=O)c2ccc(C(C)(C)C)cc2)no1 | x | x | x | 97% | x
CCOc1ccc(S(=O)(=O)N2CCCCC2)cc1NC(=O)C1CSC2(C)CCC(=O)N12 (stereo not drawn) | -2% | 2% | x | -18% | 40µM*
SMILES | GRP78 ERSR act | VDR inhibitor | Sfp inh | ALOX12 inh | G9a block
Cc1c(/N=C/c2ccco2)n(Cc2ccccc2)c2ccccc12 | 0% | 1% | -18% | 0% | 40µM*
CC(C)OC(=O)c1cc2c(ccn2C)n1CC(=O)N(Cc1ccccc1)c1ccccc1 | 1% | -11% | -15% | u | 25µM*
O=C(O)/C=C/c1nc(-c2ccccc2)n2ccccc12 | -4% | u | 11% | u | 11µM*
O=C(Nc1nc2ccc(Oc3ccccc3)cc2s1)c1cc([N+](=O)[O-])ccc1N1CCOCC1 | 0% | -14% | -24% | 0% | 16µM*
CCOc1ccc(NC(=O)c2c(NC(=O)c3cccc(C)c3)sc3c2CCC3)cc1 | 0% | 11% | x | -11% | -3%[59 µM]
CCOC(=O)c1sc2nc3c(SCC(=O)O)cc(C(=O)c4cc(F)ccc4O)cn3c(=O)c2c1C | 6% | -21% | u | u | 79µM*
Cc1c(CC(=O)NC(C)C)c2c(n1Cc1ccccc1F)CCCC2=O | x | x | x | -6% | x
OC(c1ccccc1)(c1ccccc1)C1CCN(CCCOc2ccc(-c3ccc(F)cc3F)cc2)CC1 | x | x | x | 40µM* | x
CC(=O)C(C)(CCC(=O)O)CCC(=O)O | x | x | x | 0% | x
CCC(C)NCCOCCOc1ccccc1-c1ccccc1 (stereo not drawn) | 1% | -2% | -9% | u | 13µM*
O=C(Nc1nc2c(s1)CCc1ccccc1-2)c1ccco1 | u | 11% | -15% | u | u
CCCCCCCCN1C(=O)[C@H](CC(=O)NCc2ccc(C)o2)C[C@@]2(C(=O)OC)CCCCC=C12 | x | x | x | 35µM* | x
CCOC(=O)c1c(-c2ccccc2)csc1NC(=O)c1nc(SCC)ncc1Cl | -2% | 18% | x | -15% | 4%[59 µM]
c1ccc(N2CCN(C3CCCN(Cc4cn[nH]c4C4CCCCC4)C3)CC2)cc1 (stereo not drawn) | x | x | x | 57% | x
CCCCc1cc(=O)oc2c(C)c(OCC(=O)NCc3ccncc3)ccc12 | x | x | x | -19% | x
CC1CCCCN1Cc1nc2c(c(=O)n(C)c(=O)n2C)n1CC(N)=O (stereo not drawn) | x | x | x | -2% | x
O=C(C1CCCC1)N1Cc2ccccc2CC2(CCN(Cc3cccnc3)C2)C1 (stereo not drawn) | x | x | x | 3%[6.33 µM] | x
Cc1ccccc1NC(=O)CN1C(=S)NC(C)(C)CC1C (stereo not drawn) | -4% | -21% | -3% | u | 18µM*
N#Cc1c(NC(=O)CSc2nc(N)cc(=O)[nH]2)sc2c1CCCCCC2 | -3% | 5% | 22% | 6% | 45µM*
CN(C)/C=C/C(=O)c1ccc(Br)s1 | 1% | -6% | 7% | 40µM* | 22%[12.7 µM]
COC(=O)CN1C(=S)N(c2ccc(Cl)cc2)C(=O)C1CC(=O)Nc1ccc(F)cc1 (stereo not drawn) | -3% | 0% | -7% | u | 50µM*
Cc1cc2nn(-c3cccc4ccccc34)nc2cc1N | 3% | u | -5% | u | 3.5µM*
Cc1cccc(C)c1NC(=S)NCCSc1ccc(Cl)cc1 | -5% | -11% | 24% | u | 29%[59 µM]
CCN1CCC(=NNC(=O)c2ccco2)CC1 | -2% | 0% | -18% | 3% | 45µM*
CCc1nc(N2CCN(CCO)CC2)c(C#N)c2c1CCCC2 | x | x | x | 1% | x
C[N+]1(CC2COC3(CCCCC3)O2)CCCC1 (stereo not drawn) | -1% | -2% | -9% | u | 14µM*
Cc1cc(C)n(CC(=O)NC2C(=O)N3C(C(=O)O)=C(CSc4nnc(C)s4)CSC23)n1 (stereo not drawn) | -2% | -20% | 56µM* | -2% | 40µM*
COc1ccc(CCn2c(C)cc(C(=O)COC(=O)c3cnc(C)cn3)c2C)cc1 | -2% | 4% | x | -2% | 50µM*
